# In PubChem BioAssay AID1259343 (VanderVen Lab, College of Veterinary Medicine, Cornell …, 2017):
# The whole screen tested about 6,200 compounds, of which about 2,900 (47%) were called active. So high a share suggests a set chosen from earlier hits. This is one part of the list. A number with no mark means an inactive call. Cut-off read from the data, not from the text of the source: active = inhibition above about 50%; inactive = the rest.
# Assay: Mycobacterium tuberculosis growth inhibition, primary screen (AID 1259343)
# Conditions: inhibition: at 10 µM, stronger effect = higher value; outcome: 10 uM
row,Structure (SMILES),inhibition
1,O=[N+]([O-])c1ccc(NN=CC2CCCCC2)cc1,97.8% (active)
2,CCOc1ncccc1C(=O)NCc1ccc(C)c(F)c1,35.2%
3,Clc1ccc(CN2CCN(Cc3cnc(CC4CCCC4)[nH]3)CC2)cc1,84.3% (active)
4,Cc1ccc(OCc2cc(C(=O)N(C)CCc3ccccc3)no2)cc1C,93.7% (active)
5,O=C(O)c1sc2cc(Cl)cc(Cl)c2c1Cl,92.8% (active)
6,Clc1cccc(C2CCN(Cc3nc(COc4ccccc4)no3)C2)c1 (stereo unspecified),92.9% (active)
7,O=C1C2=C(Nc3ccccc3S(=O)(=O)C2c2ccc(Cl)cc2)c2ccccc21 (stereo unspecified),66.7% (active)
8,N#Cc1ccccc1-c1ccc(COc2coc(CN3CCN(C(=O)c4ccc([N+](=O)[O-])o4)CC3)cc2=O)cc1,102% (active)
9,CCOc1ccc(OCCCOc2ccc(Cl)c(C)c2)cc1,44.9%
10,O=c1c2ccccc2ncn1CCCCSc1ccccc1,89.1% (active)
11,Fc1ccccc1-c1nnc(SCc2ccccc2Br)o1,1.69%
12,Cc1ccc(Nc2nc(N3CCN(Cc4ccccc4)CC3)nc3nccnc23)cc1Cl,19.4%
13,CCOc1ccccc1C(=O)Nc1cc(C)nn1-c1nc(C)cc(=O)[nH]1,101% (active)
14,C/C(=C\c1cc(Cl)ccc1O)CN1CCN(c2ncc(F)cn2)CC1,37.7%
15,O=C(CCl)Nc1ccc(Oc2ccc(Br)cc2)cc1,18.2%
16,O=C(Cc1ccccc1)N1CCC(Cc2ccc(-c3ccccc3)cc2)CC1,72.6% (active)
17,Cn1c(SCC(N)=O)nc2scc(-c3ccc(F)cc3)c2c1=O,66.5% (active)
18,Cc1nnc2sc(-c3ccccc3NC(=S)NC(=O)c3cc4ccccc4o3)nn12,57.4% (active)
19,Cc1cccc(-c2ccc(NC(=O)C3CCN(C(=O)c4cnsn4)CC3)cc2)c1,91.7% (active)
20,CCN(Cc1cccc(C(N)=O)c1)c1ccccc1C,27.3%
21,C=CCOc1ccc(S(=O)(=O)c2ccc(O)cc2)cc1,24.3%
22,OC(c1ccccc1)c1ncc(-c2ccc(Oc3ccccc3)cc2)[nH]1 (stereo unspecified),36.3%
23,O=C(CCCCl)Nc1nc(-c2ccc(F)cc2)cs1,12.9%
24,Fc1ccc(-c2nc3c(NCc4ccccc4)nccc3[nH]2)cc1F,35.1%
25,CCOc1ccc(Oc2ccccc2NC(C)=O)cc1,73.6% (active)
26,NC(=S)COc1ccccc1,65.4% (active)

row,Structure (SMILES),inhibition
1,CCCCCNC(=O)C1CCN(C(=O)c2oc3ccc(Cl)cc3c2C)CC1,29.4%
2,Cc1cc(=O)[nH]c(-n2nc(C)cc2NC(=O)C(C)(C)Oc2ccc(Cl)cc2)n1,101% (active)
3,CCOC(=O)c1c(NC(=O)CCl)sc(C(=O)OC)c1CC(=O)OC,-17.1%
4,Brc1ccc(NCc2ccsc2)cc1,47.5%
5,O=C(NCCc1ccccc1)c1ccc(OC2CCN(C(=O)C3CC34CCC4)CC2)cc1 (stereo unspecified),19.3%
6,CC1CCN(C(=S)NC2CC3CCC2C3)CC1 (stereo unspecified),67.5% (active)
7,Cc1noc(-c2cc(Br)cc(Br)c2O)n1,101% (active)
8,CNC(=O)C1Sc2nc3scc(-c4ccccc4)c3c(=O)n2N=C1C (stereo unspecified),41.4%
9,CC(C)c1nc(CC(=O)N(C)Cc2ccc(C3CC3C)o2)cs1 (stereo unspecified),83.2% (active)
10,CN1CCC[C@@H]1CCO[C@](C)(c1ccccc1)c1ccc(Cl)cc1,37.7%
11,CN(C)C=NC1=NN(c2ccccc2)CC1,-0.55%
12,O=C(NC1CC1c1ccccc1)C1(c2ccccc2)CCC1 (stereo unspecified),38.3%
13,COc1ccc(NC(=O)CSc2n[nH]c(C3CC3)n2)cc1,78.8% (active)
14,Cc1cc(OCC(=O)Nc2ncn[nH]2)c(C)cc1Br,71.5% (active)
15,CNc1cccc(-c2ccc(O)cc2)n1,33.6%
16,O=C1c2ccccc2-c2nc3nonc3nc21,103% (active)
17,CN(Cc1ccsc1)C(=O)Nc1ccc(C(F)(F)F)cc1,44.2%
18,CC1(c2ccco2)NC(=S)N(c2ccccc2)N1 (stereo unspecified),76.4% (active)
19,CC(C)CCc1nc(N2CCNCC2)c2cnn(-c3cccc(Cl)c3)c2n1,41.8%
20,CC(O)CNCCCCOc1ccc(OCc2ccccc2)cc1 (stereo unspecified),96.8% (active)
21,O=C(Nc1ccc(-n2cccc2)cc1)C1=COC2=NC(=O)N(Cc3ccccc3)CCN12,84.6% (active)
22,Cc1cnn(CCc2nc(-c3cc(Br)cs3)no2)c1,36.5%
23,O=C(COC(=O)c1cc2c(s1)CCC2)NCCN1C(=O)CSC1=O,71.9% (active)
24,CCOc1cc(Cl)ccc1NC(=O)Nc1cccnc1,32%
25,NCCOc1ccc(C23CC4CC(CC(C4)C2)C3)cc1,-5.79%
